# JMJD2A Tudor: inhibitors of human JMJD2A Tudor domain. AlphaScreen JMJD2A-Tudor / H3K4me3 peptide binding. Potency, µM (titrated, usually from 114 µM), for inactives: at the top dose activity change, negative = inhibition, actives largely listed as inhibitors. actives 4.4% (n = 390,000). AID 504339. O75164; also: potency is read from the fitted curve at half-maximal effect; % is scaled to controls: 0 for no effect and ±100 for the full control effect; nearly all actives have a fitted effect of over 50% in size
# Target sequence (O75164 whole entry, looked up, the tested form may be a part): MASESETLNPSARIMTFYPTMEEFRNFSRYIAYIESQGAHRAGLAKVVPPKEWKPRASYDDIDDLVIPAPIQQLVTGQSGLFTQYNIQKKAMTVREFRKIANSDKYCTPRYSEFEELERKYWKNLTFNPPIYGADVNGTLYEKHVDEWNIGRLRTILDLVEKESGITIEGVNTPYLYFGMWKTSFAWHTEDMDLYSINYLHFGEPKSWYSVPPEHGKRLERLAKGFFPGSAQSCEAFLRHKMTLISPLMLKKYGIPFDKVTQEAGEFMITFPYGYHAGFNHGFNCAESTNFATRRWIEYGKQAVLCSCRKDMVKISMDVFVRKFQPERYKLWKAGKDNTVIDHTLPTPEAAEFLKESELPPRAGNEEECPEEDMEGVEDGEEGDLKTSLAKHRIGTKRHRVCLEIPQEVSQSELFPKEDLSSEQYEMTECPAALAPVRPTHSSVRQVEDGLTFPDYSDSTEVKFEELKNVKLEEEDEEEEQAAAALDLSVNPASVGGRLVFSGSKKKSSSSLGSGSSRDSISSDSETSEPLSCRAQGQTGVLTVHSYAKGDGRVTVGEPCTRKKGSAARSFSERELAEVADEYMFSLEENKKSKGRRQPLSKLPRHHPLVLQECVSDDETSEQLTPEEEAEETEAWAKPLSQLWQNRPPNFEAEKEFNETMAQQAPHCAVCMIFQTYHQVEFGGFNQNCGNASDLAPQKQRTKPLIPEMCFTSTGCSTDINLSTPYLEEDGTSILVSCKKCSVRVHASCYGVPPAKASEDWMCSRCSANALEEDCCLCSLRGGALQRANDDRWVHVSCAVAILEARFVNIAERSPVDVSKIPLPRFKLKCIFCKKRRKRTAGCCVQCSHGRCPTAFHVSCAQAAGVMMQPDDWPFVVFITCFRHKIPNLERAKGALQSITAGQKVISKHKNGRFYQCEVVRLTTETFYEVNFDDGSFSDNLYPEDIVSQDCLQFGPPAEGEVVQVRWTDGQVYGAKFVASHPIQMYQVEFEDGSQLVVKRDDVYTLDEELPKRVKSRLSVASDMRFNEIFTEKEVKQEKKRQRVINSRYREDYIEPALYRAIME
# BAZ2B inh: blocks human BAZ2B; AlphaScreen BAZ2B-H3K14Ac peptide displacement; Potency, µM (top dose mostly 114 µM), for the others: at the highest dose activity change, negative = inhibition, usual class: inhibitors; actives 4.4% (n = 360,000); AID 504333; also: potency is read from the fitted curve at half-maximal effect; % is scaled to controls: 0 for no effect and ±100 for the full control effect; nearly all actives have a fitted effect of over 60% in size
#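 Compounds, titrated to a top concentration of 110 uM, were incubated 30 min at room temperature with preformed BAZ2B/acetyl-K14 H3 peptide complex (50 nM each). Proximity signal was measured by AlphaScreen after 20 min with beads.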
# HP1b binding inh: inhibitors of HP1-beta chromodomain binding to methylated histone tails; Potency, µM (highest dose often 114 µM), for inactives: top-dose activity change, negative = inhibition, hits mostly inhibitors; AlphaScreen HP1-beta / biotin-H3K9me3 peptide binding; P83916; actives 0.56% (n = 390,000); also: potency is read from the fitted curve at half-maximal effect; nearly all actives have a fitted effect of over 70% in size
#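 HP1-beta protein (50 nM final) preincubated 30 min at room temperature with biotinylated H3(1-18)K9me3 peptide (50 nM) in PBS pH 7.4, 0.01% Tween-20, then compound added for 30 min. AlphaScreen streptavidin donor/nickel chelate acceptor beads (10 ug/mL final), 30 min dark, luminescence read.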
# CtBP-E1A blk: inhibitors of CtBP/E1A interaction; AlphaScreen GST-E1A/His-CtBP binding, 1536-well; active compounds read low; activity change, % (concentration not given with the values); actives 0.49% (n = 340,000); in the data active = activity change below about -65%; inconclusive = mostly about -30% to -63%; also: % is scaled to controls: 0 for no effect and ±100 for the full control effect
#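 In 5 uL wells, 23 nL compound meets equimolar GST-E1A and His-CtBP (5X stock 125 nM each) for 2 h, 37 °C. Beads (5X, 50 ug/mL) then 1 h, 37 °C, dark.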
# G9a inh: blocks human histone lysine methyltransferase G9a | AID 504332 | G9a H3K9 monomethylation, AlphaScreen, 2 h | Q96KQ7 | actives 8.8% (n = 350,000) | Potency, µM (highest dose often 102 µM), without a hit: at the top dose activity, negative = inhibition, usual class: inhibitors; also: potency is read from the fitted curve at half-maximal effect; % is scaled to controls: 0 for no effect and ±100 for the full control effect; nearly all actives have a fitted effect of over 75% in size
#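 Readings reflect AlphaScreen signal from monomethyl-H3K9 antibody detection. HMT at 20 nM; substrate b-H3K9 500 nM; cofactor SAM 20 uM; 2 h RT reaction; compounds tested as titrations in qHTS with 15 min preincubation.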
# Six1-Eya2 inh: blocks human Six1 binding to Eya2 | Q15475+O00167 | AlphaScreen GST-Six1/His-Eya2 binding, biochemical; active compounds read low | activity change, % (test concentration not listed) | AID 651725 | actives 0.56% (n = 360,000); in the data active = activity change below about -65%; inconclusive = mostly about -30% to -63%; also: % is scaled to controls: 0 for no effect and ±100 for the full control effect
#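 Homogeneous AlphaScreen proximity assay pairing GST-Six1 with His-tagged Eya2 (added as 5X mix: 250 nM and 500 nM) in 50 mM Tris pH 8.0, 300 mM NaCl, 1 mM TCEP. Glutathione donor and nickel acceptor beads; 1 h, 37 °C, dark.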
# Active calls of the source: *; ? = inconclusive; . = no result shown; ! = a repeat was not active; [ ] = remark or other dose. An excerpt weighted towards active compounds, which were near 10% of everything screened. Unless noted, calls follow the shape of the dose curve; as a rule, active = well fitted inhibition curve with a large enough effect; inconclusive = small, poorly fitted or top-dose-only effect; inactive = no such curve, though single readings can be large or run the other way.
SMILES,JMJD2A Tudor,BAZ2B inh,HP1b binding inh,CtBP-E1A blk,G9a inh,Six1-Eya2 inh
CC(C)(C)c1ccc(C(=O)Nc2nnc(C3=COCCO3)o2)cc1,-12%,?,17%,-22,-1%,-18
O=C(CSc1nnc(-c2ccc(Cl)cc2)o1)N1CCc2ccccc21,-5%,-4%,2%,.,1%[59 µM],.
CCS(=O)(=O)c1nc(S(=O)(=O)c2ccc(C)cc2)c(NCCCOC)s1,-24%,-1%,35%,.,3%[59 µM],.
Cc1ccc(/C=C/C(=O)OCC(=O)c2ccc3c(c2)NC(=O)CO3)o1,-23%,.,-6%,-3,.,0
CC(c1ccccc1)N1CCn2c(nc3cc(NC(=O)NC4CCCCC4)ccc32)C1 (configuration not stated),-24%,10%,7%,-12,35µM*,-2
O=C(O)c1ccccc1O,-4%,10%,37%,7,19%[59 µM],3
Cc1ccc(S(=O)(=O)N2CCC(N3CCC(C)CC3)CC2)cc1,1.6µM*,?,?,10,25µM*,-19
CC1=C(C(=O)Nc2ccccc2C)C(c2ccco2)n2ncnc2N1 (configuration not stated),-3%,2%,20%[57 µM],.,-1%[59 µM],.
COc1cc(CN(C)Cc2cccc3ccccc23)cc([N+](=O)[O-])c1O,?,?,-9%,.,71µM*,1
O=C(c1ccccc1)N1N=C(c2ccc(F)cc2)CC1(O)C(F)(F)F (configuration not stated),9%,2%,66%,.,?,0
O=S(=O)(N/N=C/c1ccc(Cl)cc1)c1ccc(Cc2ncc(C(F)(F)F)cc2Cl)s1,?,-33%,-24%,2,28µM*,-6
Nc1ccc(OCCCc2c(N)nc(N)nc2N)cc1,56µM*,-35%,1%,.,?,-12
Cc1cc(C)c2sc(N(CCCN(C)C)C(=O)c3ccc(Br)s3)nc2c1,?,50µM*,-3%,0,?,-4
CCN(CC)C(=O)Cn1c(=O)n(-c2ccc(Cl)cc2)c(=O)c2c3c(sc21)CCC3,-14%,5%,15%,.,-2%[59 µM],.
CCOC(=O)Cn1c(=O)oc2cc(S(=O)(=O)N3CCN(c4ccccc4F)CC3)ccc21,-12%,-7%,34%,.,-31%[59 µM],.
Cn1cccc1Cc1nnc(SCC(=O)NCC2CCCO2)n1-c1ccc(F)cc1 (configuration not stated),0%,-6%,21%,-3,35µM*,-10
Cc1cc(C)nc(NS(=O)(=O)c2ccc(NC(=O)Cn3c(=O)oc4ccccc43)cc2)n1,-3%,7%,43%,4,79µM*,-6
CCOC(=O)c1c(C)oc2c1c(CN1CCN(CCO)CC1)c(O)c1ccccc12,?,.,?,-14,1.4µM*,-9
CC(=O)Nc1ccc(S(=O)(=O)NC2=C(N3CCN(c4ccc(F)cc4)CC3)C(=O)c3ccccc3C2=O)cc1,22µM*,22µM*,25µM*,-78*,2.8µM*,-79*
O=C(CCCCCNc1nc(=S)[nH]c2ccccc12)N1CCN(c2ccccn2)CC1,.,-36%,.,.,?,.
Cc1ccc(C2C=C(c3ccccc3)Nc3nc(NS(C)(=O)=O)nn32)cc1 (configuration not stated),-5%,0%,22%,.,20µM*,.
Cc1cccc(C)c1NC(=O)CSc1nnc(NC(=O)c2ccccc2C(=O)O)s1,-2%,-15%,12%,0,50µM*,0
Cc1ccc(CSC2=NC(C)(C)Nc3ccccc32)c(C)c1,94%,75%[57.1 µM],224%,.,89%[59 µM],.
O=C(CSc1nc2ccc(Cl)cc2[nH]1)Nc1ccc2[nH]c(=O)[nH]c2c1,?,3%,15%,-9,5.6µM*,-1
COc1ccc(NC(=O)c2c(OC)cccc2OC)c(OC)c1,56µM*,50µM*,?,-20,?,-24
SMILES,JMJD2A Tudor,BAZ2B inh,HP1b binding inh,CtBP-E1A blk,G9a inh,Six1-Eya2 inh
O=C(O)c1cccc(-c2noc(-c3ccccc3F)n2)c1,-19%,.,.,.,2%[12.7 µM],.
CC(=O)Nc1ccc(C(=O)CSc2nnc(Cn3nnc4ccccc43)n2C)cc1,56µM*,4%,10%,9,79µM*,2
OCCN1CCN(C(c2cccs2)c2ccc3cccnc3c2O)CC1 (configuration not stated),.,20µM*,.,.,?,.
CCc1nnc(N/N=C/c2cccs2)n1N,-12%,-6%,35%,-1,50µM*,1
O=C(CCCCCBr)N1CCC(CC2CC(c3ccc(Cl)cc3)=NO2)(C(=O)NCC2CCCCC2)CC1 (configuration not stated),-12%,-27%,43%,7,?,2
CC(C)c1ccccc1OCC(=O)Nc1cc(S(=O)(=O)N2CCOCC2)ccc1N1CCCC1,?,-9%,-26%,-12,28µM*,-15
Cc1ccc(C2=NOC(=O)/C2=C\C=C\c2ccccc2)cc1,50µM*,35µM*,-30%,0,2.8µM*,0
O=C(Nc1cccc(F)c1)c1ccc(-c2ccccc2C(F)(F)F)o1,.,2%,.,.,45µM*,.
COc1cc(CN2CCN(c3cccc(Cl)c3)CC2)cc(OC)c1OC,3.5µM*,50µM*,?,-14,13µM*,-12
Cc1ccn2c(-c3csc(NCc4ccco4)n3)c(C)nc2c1,100µM*,?,-30%,-12,45µM*,-12
CCc1ccc(NC(=O)C2=C(C)C(=O)OC23CCCCC3)cc1,-7%,?,39%,.,-25%[59 µM],.
COc1cc(OC)cc(-n2nnc(-c3nc(-c4ccccc4Cl)no3)c2N)c1,1%,-14%,30%,.,-9%[59 µM],.
Cc1cc2[nH]c(=O)c(=O)[nH]c2cc1S(=O)(=O)N(C)C1CCCCC1,3.5µM*,1%,36%,-2,.,4
Cc1cccc(NC(=O)c2ccc(-n3cnc4cccnc43)cc2)c1C,-9%,-14%,27%,.,-10%[59 µM],.
CN1CCc2cccc3c2C1Cc1ccc(O)c(O)c1-3 (configuration not stated),40µM*,?,?,1,1.9µM*!,3
Cc1ccc2c(NC(=O)c3ccc(Br)o3)cccc2n1,-4%,-6%,21%,-2,.,1
CCc1ccc2c(c1)/C(=N/N(C)C(=S)NC)C(=O)N2,?,10µM*,?,-16,-70%[59 µM],-14
Cc1sc(NC(=S)NC(=O)c2ccco2)c(C(N)=O)c1C,-15%[11.4 µM],-2%,3%,.,40µM*,-1

# Compound activity (PubChem BioAssay)
